The structures appear in SMILES notation. Compounds without any hit were thinned out: in the full panel of roughly 79,000, 15% have a hit. Values without a mark were called inactive. The source made the active and inactive calls. No stated cut-off is given here; in the data, active means growth inhibition above about 70%; inactive means the rest.

One assay is described as follows: NCI Yeast Anticancer Drug Screen. Data for the rad50 strain (AID 155).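 Further: 0% = growth of vehicle-only cultures of the same strain.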 The note with it: S. cerevisiae rad50 strain growth inhibition; at 50.0 µM; active compounds read high. The method in brief:
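Yeast carrying a defined DNA repair defect were exposed to test compounds, and growth was compared with vehicle-treated controls to give percent inhibition.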
Regarding `COC(=O)c1ccc(Cl)c(Cl)c1`, the growth inhibition is 8.2%.

As to `Cc1cc(Br)c2ccccc2c1N`, the growth inhibition is 88.3% (active).

For the molecule `C=C1N(S(=O)(=O)c2ccc(C)cc2)C(=O)OCC12CCCC2`, the growth inhibition was 2.2%.

As for `CCCCCCCCN=C(N)c1ccc(C(=O)OCC2CCCCC2)cc1`, the growth inhibition is 99.6% (active).

For `Nc1ccc2ccc3cccc4ccc1c2c34`, the growth inhibition was 90.3% (active).

As for `C=C(Br)CN(CC(=C)Br)C(C)=O`, the growth inhibition is -11.7%.

For `[Ce+3].[Cl-].[O-]/N=C(\c1ccccc1)c1ccccn1.[O-]/N=C(\c1ccccc1)c1ccccn1.[O-]/N=C(\c1ccccc1)c1ccccn1`, the growth inhibition was 85.5% (active).

Turning to `O=CCCCc1cc2c(cc1Br)CCC2`, the growth inhibition is 60.9%.

Take `C1=C(CC2=C[P+](c3ccccc3)(c3ccccc3)C=C(c3ccccc3)O2)OC(c2ccccc2)=C[P+]1(c1ccccc1)c1ccccc1`: the growth inhibition was 87.4% (active).

`CC/C=C(\C)CC(C)O` (centres undefined): the growth inhibition is 64.9%.

Consider `CCC(c1ccc(Cl)cc1)C(C#N)c1ccc(Cl)cc1` (centres undefined), for which the growth inhibition is 84.3% (active).

For `CN1/C(=C/C=C/C(I)=C/C=C/C2=[N+](C)c3ccccc3C2(C)C)C(C)(C)c2ccccc21`, the growth inhibition is 60.5%.

As to `Nc1ccc(N)c2c1C(=O)c1ccccc1C2=O`, the growth inhibition is 83.2% (active).

As for `CN1C=COC1N=C1CCCCC1` (centres undefined), the growth inhibition is -24.2%.

With `Clc1ccc(Cc2nc3ccccc3s2)c(Cl)c1`, the growth inhibition was 90.8% (active).

Turning to `O=CC1(c2ccc(Cl)cc2)NC(=O)NC1=O` (centres undefined), the growth inhibition is 3.45%.

As for `O=C(CSc1nnc(-c2ccc(N=Cc3ccc(Cl)cc3)cc2)o1)Nc1ccc(Cl)cc1Cl`, the growth inhibition was 95.8% (active).

On to `O=C(Oc1ccccc1)C1CCCCC1C(=O)Oc1ccccc1` (centres undefined), for which the growth inhibition is 39.2%.

As for `O=C(O)Cc1ccc2c(c1O)C(=O)c1ccccc1C2=O`, the growth inhibition was 89.3% (active).

Regarding `O=[N+]([O-])c1cccc(F)c1O`, the growth inhibition is 52.5%.

As for `CCc1nc2c(O)ccc(O)c2nc1C`, the growth inhibition was 72.3% (active).

Turning to `COC(=O)N/N=C(/CC1(O)C(=O)Nc2ccccc21)c1ccc(Cl)cc1Cl` (centres undefined), the growth inhibition was 97.5% (active).

The next assay is described as follows: NCI Yeast Anticancer Drug Screen. Data for the mec2-1 strain (AID 157). The note with it: S. cerevisiae mec2-1 strain, at 5.0 µM (retest, dose inferred, filed as 0.5), active compounds read high. In short, it runs like this:
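Vehicle-treated cultures served as reference for growth inhibition of compound-exposed mec2-1 yeast.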
Regarding `CCCCCCCCCC1OCC(C)O1` (centres undefined), the growth inhibition is 3%.

For the molecule `O=[N+]([O-])c1ccc2c(c1)/C(=C/c1ccc(O)cc1)c1ccccc1-2`, the growth inhibition is 1%.

Regarding `COc1cc2c(cc1OC(C)=O)C(=O)C(Br)(Br)CCC2`, the growth inhibition was 32%.

As for `COC(=O)c1cc2c(oc1=O)-c1ccccc1N(C=O)C2`, the growth inhibition was -9%.

Take `CC(=O)Nc1ccc(S(=O)(=O)/N=C2\C=CC(=O)c3ccccc32)cc1`: the growth inhibition was 4%.

With `C/C(=N/NC(=S)N(C)C)c1ccccc1O`, the growth inhibition is -34%.

Consider `CC(CN(C)C)C(=O)/C=C/c1c(Cl)cccc1Cl` (centres undefined), for which the growth inhibition was 8%.

With `N#CC(O)C(Br)(Br)Br` (centres undefined), the growth inhibition was -3%.

With `C=Cc1cc(N=Nc2ccc([N+](=O)[O-])cc2)ccc1N(C)C`, the growth inhibition was -1%.

Turning to `Cc1cccnc1NC(=S)Nc1ccccc1Cl`, the growth inhibition is 12%.

Regarding `O=C1C=CC(=O)c2c(O)c(N3CCC[C@@H]3CO)c(Cl)c(O)c21`, the growth inhibition was 30%.

Regarding `Cc1cc(C(=O)O)c(C)c2c1sc1ccccc12`, the growth inhibition was 3%.

As for `COc1cccc2c1OC(c1ccc(Cl)cc1)C([N+](=O)[O-])=C2` (centres undefined), the growth inhibition is 95% (active).

Turning to `CC1=C(C(=O)Nc2cccc(Cl)c2)C(c2ccccc2F)C(C(=O)Nc2cccc(Cl)c2)=C(C)N1`, the growth inhibition was 49%.

Turning to `Cc1ccc(C2C(O)=C(c3ccccc3)Sc3ccc(C)cc32)cc1` (centres undefined), the growth inhibition is -5%.

Turning to `CC(=O)Oc1ccc(C)c(C(C)C(Cl)(Cl)Cl)c1` (centres undefined), the growth inhibition is -5%.

With `CCCC(=O)Oc1ccc(-c2ccc(Br)cc2)cc1`, the growth inhibition is 11%.

In the case of `CCCCC#CCOC(=O)c1cc([N+](=O)[O-])cc([N+](=O)[O-])c1`, the growth inhibition is 99% (active).

Consider `COC(=O)c1ccc(Cl)c(Cl)c1`, for which the growth inhibition was -2%.

`Cc1cc(Br)c2ccccc2c1N`: the growth inhibition is 2%.

Take `C=C1N(S(=O)(=O)c2ccc(C)cc2)C(=O)OCC12CCCC2`: the growth inhibition was -15%.

`CCCCCCCCN=C(N)c1ccc(C(=O)OCC2CCCCC2)cc1`: the growth inhibition is 99% (active).

`Nc1ccc2ccc3cccc4ccc1c2c34`: the growth inhibition is -37%.

In the case of `C=C(Br)CN(CC(=C)Br)C(C)=O`, the growth inhibition is 17%.

Consider `[Ce+3].[Cl-].[O-]/N=C(\c1ccccc1)c1ccccn1.[O-]/N=C(\c1ccccc1)c1ccccn1.[O-]/N=C(\c1ccccc1)c1ccccn1`, for which the growth inhibition was 28%.

Regarding `O=CCCCc1cc2c(cc1Br)CCC2`, the growth inhibition is 14%.

`C1=C(CC2=C[P+](c3ccccc3)(c3ccccc3)C=C(c3ccccc3)O2)OC(c2ccccc2)=C[P+]1(c1ccccc1)c1ccccc1`: the growth inhibition is 8%.
